# “And” between values parts separate entries of the source, which are not always exact repeats. Equal entries are not always repeated. Where two headings read alike, the source gives them in different places.
# Key:
# ABL2 = settings: concentration: 1 μM, replicates: in singlicate, n = 1
# ACVR1B = settings: concentration: 1 μM, replicates: in singlicate; n = 1
# ACVR1 = settings: concentration: 1 μM, replicates: in singlicate; n = 1
# ACVR2A = settings: concentration: 1 μM, replicates: in singlicate; n = 1
# ACVR2B = settings: concentration: 1 μM, replicates: in singlicate; n = 1
# ACVRL1 = settings: concentration: 1 μM, replicates: in singlicate; n = 1
# ADCK3 = system: T1, ADCK3; settings: concentration: 1 μM, replicates: in singlicate, n = 1
# T1 construct: gene CABC1
# ADCK4 = settings: concentration: 1 μM, replicates: in singlicate, n = 1
# AKT1 = settings: concentration: 1 μM, replicates: in singlicate; n = 1
# AKT2 = settings: concentration: 1 μM, replicates: in singlicate, n = 1
# AKT3 = settings: concentration: 1 μM, replicates: in singlicate, n = 1
# ALK = settings: concentration: 1 μM, replicates: in singlicate; n = 1
# AMPK-alpha1 = system: T2, AMPK-alpha1; settings: concentration: 1 μM, replicates: in singlicate, n = 1
# T2 construct: gene PRKAA1
# AMPK-alpha2 = system: T3, AMPK-alpha2; settings: concentration: 1 μM, replicates: in singlicate; n = 1
# T3 construct: gene PRKAA2
# ANKK1 = settings: concentration: 1 μM, replicates: in singlicate, n = 1
# ARK5 = system: T4, ARK5; settings: concentration: 1 μM, replicates: in singlicate, n = 1
# T4 construct: gene NUAK1
# ASK1 = system: T5, ASK1; settings: concentration: 1 μM, replicates: in singlicate, n = 1
# T5 construct: gene MAP3K5
# ASK2 = system: T6, ASK2; settings: concentration: 1 μM, replicates: in singlicate, n = 1
# T6 construct: gene MAP3K6
# AURKA = settings: concentration: 1 μM, replicates: in singlicate, n = 1
# AURKB = settings: concentration: 1 μM, replicates: in singlicate, n = 1
# 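Also: KINOMEscan kinase panel screen.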
structure (smiles),measurement,setting,value
CNc1nccc(-c2c(-c3ccc(F)cc3)ncn2C2CCN(C)CC2)n1 [SB-222903],%Inh,ABL2,0%
same,%Inh,ACVR1B,0%
same,%Inh,ACVR1,0%
same,%Inh,ACVR2A,0%
same,%Inh,ACVR2B,0%
same,%Inh,ACVRL1,0%
same,%Inh,ADCK3,0%
same,%Inh,ADCK4,22%
same,%Inh,AKT1,0%
same,%Inh,AKT2,2%
same,%Inh,AKT3,0%
same,%Inh,ALK,0%
same,%Inh,AMPK-alpha1,0%
same,%Inh,AMPK-alpha2,16%
same,%Inh,ANKK1,0%
same,%Inh,ARK5,4%
same,%Inh,ASK1,0%
same,%Inh,ASK2,0%
same,%Inh,AURKA,6%
same,%Inh,AURKB,0%
CC(C)(C)OC(=O)NC1CCCN(c2cc(-c3ccc4c(N)n[nH]c4c3)nc(N)n2)C1 (stereo not shown) [GSK2286096],%Inh,ABL2,6%
same,%Inh,ACVR1B,0%
same,%Inh,ACVR1,0%
same,%Inh,ACVR2A,0%
same,%Inh,ACVR2B,0%
same,%Inh,ACVRL1,0%
same,%Inh,ADCK3,8%
same,%Inh,ADCK4,5%
same,%Inh,AKT1,0%
same,%Inh,AKT2,0%
same,%Inh,AKT3,0%
same,%Inh,ALK,36%
same,%Inh,AMPK-alpha1,0%
same,%Inh,AMPK-alpha2,0%
same,%Inh,ANKK1,7%
same,%Inh,ARK5,19%
same,%Inh,ASK1,0%
same,%Inh,ASK2,0%
same,%Inh,AURKA,52%
same,%Inh,AURKB,66%
Nc1nc(-c2ccccn2)c(-c2ccnc3ccccc23)s1 [GW548057],%Inh,ABL2,14%
same,%Inh,ACVR1B,59%
same,%Inh,ACVR1,18%
same,%Inh,ACVR2A,0%
same,%Inh,ACVR2B,56%
same,%Inh,ACVRL1,0%
same,%Inh,ADCK3,9%
same,%Inh,ADCK4,44%
same,%Inh,AKT1,0%
same,%Inh,AKT2,0%
same,%Inh,AKT3,0%
same,%Inh,ALK,17%
same,%Inh,AMPK-alpha1,14%
same,%Inh,AMPK-alpha2,1%
same,%Inh,ANKK1,20%
same,%Inh,ARK5,24%
same,%Inh,ASK1,2%
same,%Inh,ASK2,0%
same,%Inh,AURKA,17%
same,%Inh,AURKB,0%
Cl.Fc1ccccc1COc1ccc(Nc2ncnc3ccc(-c4nnc(C(F)(F)F)o4)cc23)cc1Cl [GW424170],%Inh,ABL2,0%
same,%Inh,ACVR1B,0%
same,%Inh,ACVR1,0%
same,%Inh,ACVR2A,0%
same,%Inh,ACVR2B,0%
same,%Inh,ACVRL1,0%
same,%Inh,ADCK3,0%
same,%Inh,ADCK4,22%
same,%Inh,AKT1,0%
same,%Inh,AKT2,0%
same,%Inh,AKT3,0%
same,%Inh,ALK,0%
same,%Inh,AMPK-alpha1,0%
same,%Inh,AMPK-alpha2,0%
same,%Inh,ANKK1,0%
same,%Inh,ARK5,0%
same,%Inh,ASK1,0%
same,%Inh,ASK2,0%
same,%Inh,AURKA,13%
same,%Inh,AURKB,0%
O=c1cc(N2CCOCC2)nc2n(Cc3cccc(Cl)c3)ccn12 [GSK2296823],%Inh,ABL2,12%
same,%Inh,ACVR1B,0%
same,%Inh,ACVR1,0%
same,%Inh,ACVR2A,0%
same,%Inh,ACVR2B,0%
same,%Inh,ACVRL1,0%
same,%Inh,ADCK3,24%
same,%Inh,ADCK4,0%
same,%Inh,AKT1,0%
same,%Inh,AKT2,3%
same,%Inh,AKT3,0%
same,%Inh,ALK,32%
same,%Inh,AMPK-alpha1,0%
same,%Inh,AMPK-alpha2,0%
same,%Inh,ANKK1,22%
same,%Inh,ARK5,14%
same,%Inh,ASK1,0%
same,%Inh,ASK2,0%
same,%Inh,AURKA,0%
same,%Inh,AURKB,3%
CC(C)N1CCC(n2cnc(-c3ccc(F)cc3)c2-c2ccnc(N)n2)CC1 [SB-223132],%Inh,ABL2,0%
same,%Inh,ACVR1B,0%
same,%Inh,ACVR1,0%
same,%Inh,ACVR2A,22%
same,%Inh,ACVR2B,25%
same,%Inh,ACVRL1,0%
same,%Inh,ADCK3,31%
same,%Inh,ADCK4,0%
same,%Inh,AKT1,3%
same,%Inh,AKT2,0%
same,%Inh,AKT3,0%
same,%Inh,ALK,12%
same,%Inh,AMPK-alpha1,0%
same,%Inh,AMPK-alpha2,11%
same,%Inh,ANKK1,0%
same,%Inh,ARK5,0%
same,%Inh,ASK1,1%
same,%Inh,ASK2,0%
same,%Inh,AURKA,0%
same,%Inh,AURKB,0%
Nc1nc(-c2cccnc2)c(-c2ccnc3ccccc23)s1 [GW684083],%Inh,ABL2,12%
same,%Inh,ACVR1B,10%
same,%Inh,ACVR1,32%
same,%Inh,ACVR2A,0%
same,%Inh,ACVR2B,0%
same,%Inh,ACVRL1,12%
same,%Inh,ADCK3,24%
same,%Inh,ADCK4,45%
same,%Inh,AKT1,0%
same,%Inh,AKT2,1%
same,%Inh,AKT3,0%
same,%Inh,ALK,22%
same,%Inh,AMPK-alpha1,23%
same,%Inh,AMPK-alpha2,20%
same,%Inh,ANKK1,5%
same,%Inh,ARK5,0%
same,%Inh,ASK1,0%
same,%Inh,ASK2,10%
same,%Inh,AURKA,0%
same,%Inh,AURKB,7%
COc1ccc(-c2nc3n(c2-c2ccncc2)CCC3)cc1 [SKF-104493],%Inh,ABL2; 1 µM,5% and 0%
same,%Inh,ACVR1B,19%
same,%Inh,ACVR1,0%
same,%Inh,ACVR2A,0%
same,%Inh,ACVR2B,0%
same,%Inh,ACVRL1,0%
same,%Inh,ADCK3; 1 µM,0% and 6%
same,%Inh,ADCK4; 1 µM,12% and 6%
same,%Inh,AKT1,0%
same,%Inh,AKT2; 1 µM,0% and 3%
same,%Inh,AKT3; 1 µM,19% and 0%
same,%Inh,ALK,0%
same,%Inh,AMPK-alpha1; 1 µM,11% and 9%
same,%Inh,AMPK-alpha2,0%
same,%Inh,ANKK1; 1 µM,0% and 16%
same,%Inh,ARK5; 1 µM,0% and 12%
same,%Inh,ASK1; 1 µM,0% and 2%
same,%Inh,ASK2; 1 µM,30% and 6%
same,%Inh,AURKA; 1 µM,16% and 23%
same,%Inh,AURKB; 1 µM,23% and 7%
CCC(CC)(CC)n1cnc2c(N)ncnc21 [SKF-97620],%Inh,ABL2,1%
same,%Inh,ACVR1B,10%
same,%Inh,ACVR1,0%
same,%Inh,ACVR2A,0%
same,%Inh,ACVR2B,0%
same,%Inh,ACVRL1,0%
same,%Inh,ADCK3,0%
same,%Inh,ADCK4,9%
same,%Inh,AKT1,11%
same,%Inh,AKT2,0%
same,%Inh,AKT3,2%
same,%Inh,ALK,0%
same,%Inh,AMPK-alpha1,8%
same,%Inh,AMPK-alpha2,54%
same,%Inh,ANKK1,17%
same,%Inh,ARK5,0%
same,%Inh,ASK1,2%
same,%Inh,ASK2,26%
same,%Inh,AURKA,28%
same,%Inh,AURKB,24%
CCCc1ccc(S(=O)(=O)NC2CCN(c3ccnc(Nc4ccc(OC)cc4)n3)C2)cc1 (stereo not shown) [GSK1379737],%Inh,ABL2,14%
same,%Inh,ACVR1B,0%
same,%Inh,ACVR1,0%
same,%Inh,ACVR2A,0%
same,%Inh,ACVR2B,0%
same,%Inh,ACVRL1,0%
same,%Inh,ADCK3,0%
same,%Inh,ADCK4,66%
same,%Inh,AKT1,0%
same,%Inh,AKT2,0%
same,%Inh,AKT3,0%
same,%Inh,ALK,30%
same,%Inh,AMPK-alpha1,0%
same,%Inh,AMPK-alpha2,0%
same,%Inh,ANKK1,0%
same,%Inh,ARK5,0%
same,%Inh,ASK1,0%
same,%Inh,ASK2,0%
same,%Inh,AURKA,0%
same,%Inh,AURKB,32%
CC(=O)Nc1n[nH]c2ncc(-c3ccccc3)cc12 [SB-548492],%Inh,ABL2,11%
same,%Inh,ACVR1B,2%
same,%Inh,ACVR1,13%
same,%Inh,ACVR2A,37%
same,%Inh,ACVR2B,10%
same,%Inh,ACVRL1,0%
same,%Inh,ADCK3,0%
same,%Inh,ADCK4,0%
same,%Inh,AKT1,0%
same,%Inh,AKT2,0%
same,%Inh,AKT3,5%
same,%Inh,ALK,0%
same,%Inh,AMPK-alpha1,10%
same,%Inh,AMPK-alpha2,1%
same,%Inh,ANKK1,20%
same,%Inh,ARK5,0%
same,%Inh,ASK1,20%
same,%Inh,ASK2,23%
same,%Inh,AURKA,16%
same,%Inh,AURKB,17%

# Reference: PMC5540273 (PLoS ONE, 2017)
